Inconclusive results are not listed. The source made the active and inactive calls. Rule for the calls, unless noted: active = hit-call score of the fitted dose curve at least 0.9, where 1 is the maximum; inconclusive = response in the unintended direction; inactive = score below 0.9.
Legend:
[1] = CCTE_Mundy_HCI_iCellGluta_NOG_NeuriteLength: CCTE's Neurite Outgrowth Assay in iCellGluta cells for Neurite Length, Mundy Lab (AID 2284318)
In short: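 Automated high-content imaging of betaIII-tubulin (Alexa Fluor-488) and Hoechst-stained cells gave neurite length, normalized to the DMSO baseline.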

IYD (gene 389434) = assay: CCTE_GLTED_hIYD: CCTE's human Iodotyrosine Deiodinase (xIYD) Inhibition Assay, Great Lakes Toxicology and Ecology Division (GLTED) Lab (AID 2284317);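 note: cell-free human IYD enzyme made in baculovirus insect cells; iodide freed from monoiodotyrosine measured by cerium arsenite color change at 420 nm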
In short: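 Deiodination of MIT by insect-cell-produced human IYD is measured after a 3 h incubation with test chemical. Free iodide passes through a Dowex column and accelerates Sandell-Kolthoff Ce4+ reduction, read at 420 nm; run in triplicate.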

[2] = system: Brachyury (BRA) Protein Expression, Deisenroth Lab, TBXT (gene 6862); assay: CCTE_Deisenroth_DEVTOX-GLR_legacy_Bra: (Legacy) CCTE's DevTox GLR-Endo Assay Evaluation of Brachyury (BRA) Protein Expression, Deisenroth Lab (AID 2284329; active = hit-call score of the fitted dose curve at least 0.9, where 1 is the maximum; inactive = score below 0.9)
In short: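 High-content imaging of fixed RUES2-GLR cells after a 48-hour differentiation with two compound exposures yields percent cells whose Bra signal exceeds pluripotent control median by 5x BMAD; values are baseline-corrected to DMSO.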

[3] = TAMU_PeakParms_SingleDonor1434_Asystole: Texas A&M University (TAMU) 1.5-hr Human Induced Pluripotent Stem Cell (iPSC)-derived Cardiomyocytes Calcium (Ca+2) Flux Assay for Cardiotoxicity: Asystole (quiescence of beating) (AID 2284328)
In short: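 Human iPSC-derived cardiomyocytes (donor 1434) were exposed to 0.2, 1, 10 and 100 uM compound in 0.5% DMSO for 90 min at 37C. Ca2+-dye fluorescence gave average peak frequency; POD is EC95, a 95% beat-rate drop versus DMSO.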

[4] = CCTE_Deisenroth_5AR_NBTE_donor: CCTE's 5alpha-reductase NanoBRET Target Engagement Assay […], Deisenroth Lab (AID 2284319; active = hit-call score of the fitted dose curve at least 0.9, where 1 is the maximum; inactive = score below 0.9); settings: actives raise or lower the signal
In short: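 HEK293T cells were reverse transfected with an SRD5A2-NanoLuc vector for 20 h, exposed to test chemical (8 points, 10 nM - 29.9 uM) for 3 h, then testosterone tracer for 2 h more. Donor luminescence (460 nm) was read; bidirectional fit versus DMSO.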

[5] = CCTE_Deisenroth_5AR_NBTE_acceptor: CCTE's 5alpha-reductase NanoBRET Target Engagement Assay - Autofluorescence Screen, Deisenroth Lab (AID 2284321; active = hit-call score of the fitted dose curve at least 0.9, where 1 is the maximum; inactive = score below 0.9;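 note: compound fluorescence in the acceptor channel under 460 nm excitation flags autofluorescence artifacts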); settings: actives raise or lower the signal
In short: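 Using three independent plate-reader runs, nominal 100 uM chemicals were checked for intrinsic fluorescence (ex 460 nm). DMSO defined the baseline for bidirectional fitting.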

SRD5A2 (gene 6716) = assay: CCTE_Deisenroth_5AR_NBTE_ratio: CCTE's 5alpha-reductase NanoBRET Target Engagement Assay - Ratio, Deisenroth Lab (AID 2284322; active = hit-call score of the fitted dose curve at least 0.9, where 1 is the maximum; inactive = score below 0.9); settings: actives raise or lower the signal
In short: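 HEK293T cells transiently expressing an SRD5A2-NanoLuc fusion (20 h post-transfection) were exposed to test chemical (10 nM - 29.9 uM, 8 points) for 3 h, then testosterone tracer for a further 2 h. Acceptor/donor BRET ratio was fitted bidirectionally against DMSO baseline.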

[6] = VALA_MIGHUV2_Bcatenin: VALA Sciences human Umbilical Vein Endothelial Cell Migration (MIGHUV) Assay, Nuclear Translocation of beta-Catenin after Recovery (AID 2284315)
Experimental: VALA_MIGHUV2_BCatenin is a cell-based, multiplexed assay that uses umbilical vein-derived endothelial cells (HUVEC). Measurements were taken 24 hours after chemical dosing in a 96-well plate.VALA_MIGHUV2_Bcatenin is the one of two assay components measured from the VALA_MIGHUV2 assay. It is designed to make measurements of nuclear translocation of CTNB, a form of morphology reporter, as detected with fluorescence intensity signals by HCS Fluorescent Imaging technology.Data from the assay component VALA_MIGHUV2_BCatenin was analyzed at the endpoint, VALA_MIGHUV2_BCatenin, in the positive analysis fitting direction relative to DMSO as the negative control and baseline of activity. Using a type of morphology reporter, gain-of-signal activity can be used to understand developmental effects. To generalize the intended target to other relatable targets, this assay endpoint is annotated to the neurodevelopment intended target family, where the subfamily is migration.
Cells were seeded on 384-well microplates (day-0) at a density of 9000 cells per well for detection of wound area recovery or 4000 cells per well for detection of beta-catenin (CTNB) immunoreactivity and incubated in Endothelial Cell Growth Medium (CAI, San Diego; catalog 211-500). After 24 hours of culture, the HUVEC plates were scratched using a custom scratch head with the Bravo liquid handling system. […]

[7] = VALA_TUBHUV_Antagonist_TubuleLength: VALA Sciences human Umbilical Vein Endothelial Tubule Formation (TUBHUV) Antagonism Assay (AID 2284325)
Experimental: VALA_TUBHUV_Antagonist is a cell-based, multiplexed assay that uses human umbilical vein endothelial cells (HUVEC). Measurements were taken 72 hours after chemical dosing in a 96-well plate.VALA_TUBHUV_Antagonist_TubuleLength is the one of two assay components measured from the VALA_TUBHUV_Antagonist assay. It is designed to make measurements of tubulogenesis, a form of morphology reporter, as detected with fluorescence intensity signals by HCS Fluorescent Imaging technology. This VALA_TUBHUV_Antagonist assay was designed to detect chemical suppression of tubulogenesis, i.e. antagonism.Data from the assay component VALA_TUBHUV_Antagonist_TubuleLength was analyzed at the endpoint, VALA_TUBHUV_Antagonist_TubuleLength, in the positive analysis fitting direction relative to DMSO as the negative control and baseline of activity. Using a type of morphology reporter, loss-of-signal activity can be used to understand developmental effects. To generalize the intended target to other relatable targets, this assay endpoint is annotated to the neurodevelopment intended target family, where the subfamily is tubulogenesis.
This HUVEC-HDF assay was designed to detect chemical suppression of tubulogenesis, i.e. antagonism. […]

[8] = VALA_MIGHUV2_WoundArea: VALA Sciences human Umbilical Vein Endothelial Cell Migration (MIGHUV) Assay, Area of Scratch Wound after Recovery (AID 2284316)
In short: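 Wound-area endpoint read by fluorescence imaging of Hoechst-stained nuclei after a 24 h recovery period following scratch of HUVEC monolayers (9000 cells/well). Chemicals dosed within 30 min post-scratch, triplicate 6-point series, 0.1% DMSO vehicle; Cytochalasin D positive control.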

SMILES: C=CCC1=C(C)[C@@H](OC(=O)[C@@H]2[C@@H](C=C(C)C)C2(C)C)CC1=O
- AC50 [1]: 5.87 µM (active)

SMILES: CCCCOC(=O)c1ccccc1C(=O)OCCCC
- outcome (IYD (gene 389434)): inactive
- outcome [1]: inactive

SMILES: COC(=O)c1ccccc1C(=O)OC
- outcome [2]: inactive

SMILES: CCCCC(CC)COC(=O)c1ccccc1C(=O)OCC(CC)CCCC (centres undefined)
- AC50 [1]: 36.1 µM (active)
- outcome [3]: inactive

SMILES: CNC(=O)ON=CC(C)(C)SC
- outcome [3]: inactive

SMILES: CO/C=C(/C(=O)OC)c1ccccc1Oc1cc(Oc2ccccc2C#N)ncn1
- AC50 [1]: 18.9 µM (active)

SMILES: COP(=S)(OC)Oc1nc(Cl)c(Cl)cc1Cl
- AC50 [1]: 23.9 µM (active)

SMILES: CC1COC(Cn2cncn2)(c2ccc(Oc3ccc(Cl)cc3)cc2Cl)O1 (centres undefined)
- outcome (IYD (gene 389434)): inactive

SMILES: Oc1ccccc1-c1ccccc1
- outcome (IYD (gene 389434)): inactive
- outcome [4]: inactive
- outcome [5]: inactive
- AC50 (SRD5A2 (gene 6716)): 31.5 µM (active)
- outcome [3]: inactive

SMILES: COP(N)(=O)SC (centres undefined)
- outcome [1]: inactive

SMILES: CCCCNC(=O)OCC#CI
- AC50 [4]: 50 µM (active)
- AC50 [5]: 50 µM (active)
- AC50 (SRD5A2 (gene 6716)): 50 µM (active)
- outcome [3]: inactive

SMILES: COC(=O)N(OC)c1ccccc1COc1ccn(-c2ccc(Cl)cc2)n1
- AC50 [1]: 2.57 µM (active)
- outcome [4]: inactive
- outcome [5]: inactive
- AC50 (SRD5A2 (gene 6716)): 34.1 µM (active)

SMILES: CCCCNC(=O)n1c(NC(=O)OC)nc2ccccc21
- outcome [1]: inactive

SMILES: N#Cc1nn(-c2c(Cl)cc(C(F)(F)F)cc2Cl)c(N)c1S(=O)C(F)(F)F (centres undefined)
- outcome [6]: inactive
- outcome [1]: inactive
- outcome [7]: inactive

SMILES: OC(c1ccc(Cl)cc1)(c1cncnc1)c1ccccc1Cl (centres undefined)
- outcome (IYD (gene 389434)): inactive

SMILES: N#Cc1cc(Br)c(O)c(Br)c1
- outcome (IYD (gene 389434)): inactive

SMILES: COc1ccc(C(c2ccc(OC)cc2)C(Cl)(Cl)Cl)cc1
- outcome [4]: inactive
- outcome [5]: inactive
- outcome (SRD5A2 (gene 6716)): inactive

SMILES: CCOC(=O)CC(SP(=S)(OC)OC)C(=O)OCC (centres undefined)
- AC50 [1]: 2.98 µM (active)

SMILES: CCOc1cc(Oc2ccc(C(F)(F)F)cc2Cl)ccc1[N+](=O)[O-]
- AC50 [1]: 73.7 µM (active)

SMILES: CC(C)(C)c1ccc(CSc2cnn(C(C)(C)C)c(=O)c2Cl)cc1
- AC50 [8]: 7.5 µM (active)
- AC50 [1]: 0.15 µM (active)
- outcome [7]: inactive

SMILES: Cc1ccc(-c2c(Cl)nc(C#N)n2S(=O)(=O)N(C)C)cc1
- AC50 [1]: 32.6 µM (active)

SMILES: N#CC(CCc1ccc(Cl)cc1)(Cn1cncn1)c1ccccc1 (centres undefined)
- outcome [4]: inactive
- outcome [5]: inactive
- outcome (SRD5A2 (gene 6716)): inactive

SMILES: CN(C)C(=S)SSC(=S)N(C)C
- AC50 [1]: 0.0483 µM (active)

SMILES: C=CC1(C)OC(=O)N(c2cc(Cl)cc(Cl)c2)C1=O (centres undefined)
- AC50 [1]: 19.4 µM (active)

From PubChem BioAssay (EPA / NIEHS)
